# Test results as given in PubChem BioAssay.
# Where “and” joins values, the source holds several entries; their conditions need not be identical. Equal values may be shown once. Records with an inconclusive call do not appear. For some assays here: Potency and affinity values are given separately. Calls of active or inactive are those of the source. Unless noted, no rule for the calls is given here.
# Key:
# [1] = compounds altering viability of human ES cells (AID 493140); conditions: human embryonic stem cell survival screen; stronger effect = higher value;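 also: cells exposed to compounds for four days before counting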
# [2] = signal quenchers or enhancers, Cy5 substrate/SSB – biochemical, NIH Clinical Collection, E. coli SSB, artefact control for HCV NS3 helicase inhibitor project (AID 743268); conditions: Cy5-oligo bound E. coli SSB, fluorescence interference
# [3] = tested on: Hepatitis C virus NS3 helicase; assay: blockers of NS3h binding to DNA – biochemical, fluorescence polarization, NIH Clinical Collection, primary screen (AID 743270); conditions: NS3 helicase binding to Cy5-dT15 DNA, stronger effect = higher value, concentration not given here
# [4] = target: Single-stranded DNA-binding protein (Escherichia coli (strain K12)) (UniProt P0AGE0); assay: SSB-ssDNA binding inhibitors – biochemical, fluorescence polarization, NIH Clinical Collection, counter-screen for HCV NS3 helicase inhibitor project (AID 743271; in the data active = inhibition above about 28%); conditions: E. coli SSB-DNA binding, stronger effect = higher value, concentration not given here
# [5] = compounds distorting NS3 helicase fluorescence signal – biochemical, NIH Clinical Collection, artefact control for HCV NS3 helicase inhibitor project (AID 743272); conditions: fluorescence interference counterscreen, HCV NS3 helicase assay; stronger effect = lower value;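 also: HCV NS3 helicase with a Cy5 labelled single stranded DNA probe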
# [6] = target: Mitogen-activated protein kinase 7 (Homo sapiens) (UniProt Q13164); assay: Gal4-ERK5 driven luciferase induction – cell-based, HTS, primary screen (AID 1508626;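 active = luciferase signal above three times the same-plate solvent-only control wells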;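 also: luciferase driven by Gal4-ERK5 fusion binding five Gal4 sites before minimal TATA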); conditions: HeLa Gal4-ERK5 transactivation, 18 h, at 5 µM, stronger effect = higher value
# Chain of Mitogen-activated protein kinase 7 (Homo sapiens) (Q13164 whole entry, looked up, the tested form may be a part): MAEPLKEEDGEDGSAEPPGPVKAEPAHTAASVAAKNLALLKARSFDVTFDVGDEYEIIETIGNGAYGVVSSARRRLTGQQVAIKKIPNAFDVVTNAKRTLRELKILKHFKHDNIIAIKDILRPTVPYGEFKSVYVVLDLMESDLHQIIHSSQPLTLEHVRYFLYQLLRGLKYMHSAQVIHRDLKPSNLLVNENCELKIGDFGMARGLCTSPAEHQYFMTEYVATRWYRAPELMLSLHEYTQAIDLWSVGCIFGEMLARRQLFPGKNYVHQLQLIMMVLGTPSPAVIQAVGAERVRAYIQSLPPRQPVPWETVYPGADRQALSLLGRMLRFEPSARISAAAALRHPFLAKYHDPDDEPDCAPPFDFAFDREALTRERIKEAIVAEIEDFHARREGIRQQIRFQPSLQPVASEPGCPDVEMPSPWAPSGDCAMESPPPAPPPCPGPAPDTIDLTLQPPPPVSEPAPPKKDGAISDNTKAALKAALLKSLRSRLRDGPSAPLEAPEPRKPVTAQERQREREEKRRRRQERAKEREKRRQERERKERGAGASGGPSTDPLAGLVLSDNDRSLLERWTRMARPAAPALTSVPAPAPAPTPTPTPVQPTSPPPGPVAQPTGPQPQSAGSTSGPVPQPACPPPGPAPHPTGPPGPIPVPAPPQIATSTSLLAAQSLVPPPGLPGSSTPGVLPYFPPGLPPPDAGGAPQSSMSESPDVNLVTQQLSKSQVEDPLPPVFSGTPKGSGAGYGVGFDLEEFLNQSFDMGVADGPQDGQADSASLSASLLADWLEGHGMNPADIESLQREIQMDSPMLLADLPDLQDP
# [7] = drug combination toxicity in non-malignant astrocytes – cell-based, BGB or cisplatin IC20 combos, cytotoxicity control for chromothriptic childhood tumor combination screen (AID 1671460; in the data active = inhibition above about 80%;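 also: cells exposed to compounds for 96 hours before viability readout; 0% = vehicle and 100% = killing control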); conditions: Human astrocytes, viability inhibition, drug combinations, at 0.5 µM, stronger effect = higher value
# [8] = blockers of polyQ-driven CASP3 activation – cell-based (AID 1583); conditions: polyglutamine-induced caspase-3 activation, cell assay; stronger effect = higher value;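 tested at 10 µM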
# [9] = yeast 75Q aggregation reduction – 75Q-TubU reporter (AID 1593); conditions: Yeast 75Q polyglutamine aggregation reporter
# [10] = restoration of touch response, mutant HTT neurons – whole organism, C. elegans mechanosensory neurons, N-terminal huntingtin (AID 1599); conditions: C. elegans polyQ-huntingtin mechanosensory neurons, stronger effect = higher value
# [11] = blockers of cytochrome c efflux from mitochondria – biochemical, purified mitochondria (AID 1603); conditions: stronger effect = lower value;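 also: mouse liver mitochondria challenged with calcium chloride; signal normalized to the plate average as 100%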
# [12] = polyglutamine aggregate formation blockers (AID 1604); conditions: polyglutamine-induced protein aggregation inhibition assay; stronger effect = higher value; tested at 2.5 µM
# [13] = glutamate transport activators, MN-1 cells, MN-1 cell line (AID 1612); conditions: MN-1 motor neuron cells, stronger effect = higher value;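 also: tested at 1 µM final; 0% = mean of DMSO vehicle wells on each plate; positive means more glutamate uptake than control and negative means less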
# [14] = GFP-Q80 aggregate reduction, neuronal-like cells, cell-based, NGF-treated PC12, GFPQ80 (AID 1614); conditions: PC12 NGF-treated GFP-polyQ80 inclusion reduction;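 also: lower means fewer inclusions and 0 means no inclusions at all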
# [15] = 75Q-TubH aggregate inhibition, S. cerevisiae, yeast (AID 1616); conditions: S. cerevisiae 75Q-TubH polyglutamine aggregation suppression; stronger effect = higher value
# [16] = target: ATP-dependent translocase ABCB1 (Homo sapiens) (UniProt P08183); assay: P-glycoprotein substrate transport blockade – cell-based (AID 377; in the data active = fluorescence slope change above about 50%); conditions: MDR1-expressing cells, fluorescent substrate accumulation slope; stronger effect = higher value; concentration not given here
# Chain of ATP-dependent translocase ABCB1 (Homo sapiens) (P08183 whole entry, looked up): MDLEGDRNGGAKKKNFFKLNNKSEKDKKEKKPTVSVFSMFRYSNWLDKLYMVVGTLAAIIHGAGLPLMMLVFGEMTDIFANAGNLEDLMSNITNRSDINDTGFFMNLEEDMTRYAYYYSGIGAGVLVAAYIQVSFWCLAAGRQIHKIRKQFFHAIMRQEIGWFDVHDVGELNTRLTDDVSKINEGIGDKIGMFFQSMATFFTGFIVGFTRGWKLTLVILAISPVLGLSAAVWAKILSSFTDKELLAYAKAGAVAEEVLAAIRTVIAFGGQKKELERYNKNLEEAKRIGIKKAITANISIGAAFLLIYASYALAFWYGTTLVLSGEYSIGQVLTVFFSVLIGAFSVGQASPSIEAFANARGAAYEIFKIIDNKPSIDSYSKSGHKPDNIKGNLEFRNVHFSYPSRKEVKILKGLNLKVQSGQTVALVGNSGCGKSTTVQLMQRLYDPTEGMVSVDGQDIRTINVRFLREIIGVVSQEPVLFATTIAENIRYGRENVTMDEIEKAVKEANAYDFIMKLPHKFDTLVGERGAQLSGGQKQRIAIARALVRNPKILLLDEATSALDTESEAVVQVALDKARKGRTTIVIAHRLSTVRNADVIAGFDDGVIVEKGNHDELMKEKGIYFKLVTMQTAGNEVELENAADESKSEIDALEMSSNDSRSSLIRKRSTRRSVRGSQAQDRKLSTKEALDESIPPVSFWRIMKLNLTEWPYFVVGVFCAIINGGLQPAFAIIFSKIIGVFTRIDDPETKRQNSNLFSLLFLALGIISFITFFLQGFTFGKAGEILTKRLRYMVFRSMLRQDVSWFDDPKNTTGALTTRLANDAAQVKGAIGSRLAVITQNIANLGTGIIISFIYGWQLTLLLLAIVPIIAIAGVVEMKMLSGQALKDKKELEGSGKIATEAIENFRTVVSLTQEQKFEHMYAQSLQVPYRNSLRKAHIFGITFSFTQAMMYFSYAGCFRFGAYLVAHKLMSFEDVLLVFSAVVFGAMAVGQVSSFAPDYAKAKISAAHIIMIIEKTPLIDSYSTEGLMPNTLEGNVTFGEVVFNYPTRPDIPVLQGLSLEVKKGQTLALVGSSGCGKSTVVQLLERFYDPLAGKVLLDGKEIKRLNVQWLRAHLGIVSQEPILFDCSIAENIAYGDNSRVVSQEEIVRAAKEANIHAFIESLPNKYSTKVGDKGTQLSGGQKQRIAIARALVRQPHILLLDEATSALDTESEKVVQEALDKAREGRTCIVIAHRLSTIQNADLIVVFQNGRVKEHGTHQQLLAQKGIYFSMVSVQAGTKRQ
# [17] = liver-stage malaria parasite load reduction – cell-based, known kinase inhibitor set, luminescence, hepatoma host viability (AID 624392); conditions: Plasmodium liver stage in hepatoma cells, luciferase luminescence, concentration not given here; liver cell % of control: measured here: host liver cell viability; parasite % of control: stronger effect = lower value;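 also: infected cells incubated roughly two days before readout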
# [18] = measured here: combo with BGB IC20
# [19] = measured here: combo with cisplatin IC20
smiles,measurement,setting,value
NCc1ccccc1CC(=O)N[C@@H]1C(=O)N2C(C(=O)O)=C(CSc3nnnn3CC(=O)O)CS[C@H]12,survival,[1],7.42 (inactive)
C[C@]12CC[C@@H]3c4ccc(OS(=O)(=O)O)cc4CC[C@H]3[C@@H]1CCC2=O,survival,[1],5.67 (inactive)
same,fluorescence ratio,[2],1.03 (inactive)
same,inhibition,[3],-1.09% (inactive)
same,inhibition,[4],-2.76% (inactive)
same,fluorescence ratio,[5],1.01 (inactive)
same,luciferase signal,[6],76 AU (inactive)
CCOC(=O)O[C@]1(C(=O)COC(=O)CC)CC[C@H]2[C@@H]3CCC4=CC(=O)C=C[C@]4(C)[C@H]3[C@@H](O)C[C@@]21C,survival,[1],5.17 (inactive)
CO[C@H]1C[C@H](O[C@H]2[C@H](C)[C@@H](O[C@@H]3O[C@H](C)C[C@H](N(C)C)[C@H]3OC(C)=O)[C@@H](C)C[C@@]3(CO3)C(=O)[C@H](C)[C@@H](OC(C)=O)[C@@H](C)[C@@H](C)OC(=O)[C@@H]2C)O[C@@H](C)[C@@H]1OC(C)=O,luciferase signal,[6],232 AU (inactive)
C[C@@]1(c2nc3c(C(N)=O)cccc3[nH]2)CCCN1,inhibition,[7],-5.3% (inactive) and -11.3% (inactive)
same,inhibition,[7]; [18],-6.99% and -18.5%
same,inhibition,[7]; [19],-13.8% and -3.66%
CCOC(=O)NCCCC(=O)NCCc1ccccc1,inhibition,[7],6.08% (inactive) and 5.44% (inactive)
same,inhibition,[7]; [18],1.7% and -5.49%
same,inhibition,[7]; [19],7.7% and 23%
NC[C@H]1O[C@H](O[C@H]2[C@H](O)[C@@H](O[C@H]3O[C@H](CO)[C@@H](O)[C@H](N)[C@H]3O)[C@H](N)C[C@@H]2N)[C@H](O)[C@@H](O)[C@@H]1O,inhibition,[8],5.91%
same,score,[9],1.82
same,rescue above control,[10],-8.71
same,cytochrome c release ratio,[11],1
same,inhibition of aggregation,[12],28.5%
same,glutamate uptake change,[13],2.43%
same,inclusion score,[14],2
same,aggregation suppression score,[15],1.68
same,luciferase signal,[6],40 AU (inactive)
CC(C)[N+]1(C)[C@@H]2CC[C@H]1CC(OC(=O)C(CO)c1ccccc1)C2 (stereo not given in full),fluorescence slope change,[16],52.9% (active)
same,luciferase signal,[6],44 AU (inactive)
CC1(C)S[C@@H]2[C@H](NC(=O)[C@H](NC(=O)N3CCNC3=O)c3ccccc3)C(=O)N2[C@H]1C(=O)O,luciferase signal,[6],60 AU (inactive)
C[C@@H]1CCC[C@H](C)N1NC(=O)c1ccc(Cl)c(S(N)(=O)=O)c1,fluorescence slope change,[16],11.3% (inactive)
same,luciferase signal,[6],100 AU (inactive)
CO[C@@]1(NC(=O)C2SC(=C(C(N)=O)C(=O)O)S2)C(=O)N2C(C(=O)O)=C(CSc3nnnn3C)CS[C@@H]21 (stereo not given in full),survival,[1],11.4 (inactive)
Cc1ccc(NC(=O)c2ccc(CN3CCN(C)CC3)cc2)cc1Nc1nc(-c2cccnc2)cs1,liver cell % of control,[17],46.6% and 78.6% and 98.8%
same,parasite % of control,[17],29.5% (inactive) and 24.2% (inactive) and 36% (inactive)
O=C(NCC1(c2nc(-c3ccccc3)cs2)CCOCC1)c1cccc(-c2noc(C(F)(F)F)n2)c1,inhibition,[7],-27.1% (inactive) and -7.2% (inactive)
same,inhibition,[7]; [18],-8.11% and -1.8%
same,inhibition,[7]; [19],-58.3% and -12.6%
